Screening data deposited in PubChem BioAssay by National Center for Advancing Translational Sciences (NCATS).
HepG2 tox: counter-screen for TGF-b inhibitors: cytotoxicity in HepG2 cells. HepG2 CAGA-GFP viability, ATP luminescence, 18 h. Potency, µM (series often up to 46.1 µM), without a hit: top-dose activity change, negative = cytotoxicity, usual class: cytotoxic. 410,000 compounds, 0.76% hits. AID 588856; note: potency is the fitted concentration of half-maximal effect
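CellTiter-Glo luminescence gave cytotoxicity after 18 hours at 37 degrees C. The cells were HepG2 CAGA-GFP in 1% FBS DMEM, stimulated with 500 pg/mL TGF-beta after compound addition. %Activity was normalised to no-cell wells (complete cell-killing) and DMSO (no toxicity), and curves were fitted and classified.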
S2 tox: cell viability loss in ATXN counter-screen | S2 cells (HEK-293 line with an ATXN2-luciferase reporter) viability, CellTiter-Fluor protease fluorescence, 24 h | Potency, µM (top dose mostly 56.7 µM), hits mostly cytotoxic | 400,000 compounds, 0.49% hits; note: potency is the fitted concentration of half-maximal effect; nearly all actives have a fitted effect of over 40% in size
TGFb inhibitor: TGF-b pathway inhibition | HepG2 CAGA-GFP TGF-b/SMAD3 reporter, GFP fluorescence, 18 h; TGF-beta stimulated, 500 pg/mL final | AID 588855 | 410,000 compounds, 1.2% hits | Potency, µM (titrated, usually from 46.1 µM), without a hit: top-dose activity, negative = inhibition, actives largely listed as inhibitors; note: potency is the fitted concentration of half-maximal effect; % is set by controls: 0 for no effect and ±100 for the full control effect; nearly all actives have a fitted effect of over 65% in size
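Read-out: total well GFP (ex488/em500-530) summed from mean per-cell fluorescence. Cells: HEPG2 CAGA-GFP, 1% FBS DMEM, 18 h at 37 degrees C with 500 pg/mL final TGF-beta. Unstimulated wells served as the full-inhibition control; stimulated DMSO wells = 0%.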
ATXN2 expr inh: reduces ATXN2 reporter expression in HEK-293 cells. 360,000 compounds, 0.72% hits. Potency, µM (highest dose often 57 µM), for inactives: at the top dose activity change, negative = inhibition, usual class: inhibitors. HEK-293 ATXN2-luciferase reporter, luminescence, 24 h; note: potency is the fitted concentration of half-maximal effect; % is set by controls: 0 for no effect and ±100 for the full control effect; nearly all actives have a fitted effect of over 55% in size
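qHTS (up to 57 uM final) was run with 24 h compound exposure of reporter cells at 37 °C. Each well was multiplexed: SteadyGlo luminescence measured ATXN2-luciferase expression after a fluorogenic Gly-Phe-AFC viability readout (25 uM final).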
DRD3 agonist: D3 dopamine receptor (human) agonism | max activation, % | P35462 | 410,000 compounds, 0.58% hits | AID 652048 | D3R DiscoveRx beta-arrestin cells, luminescence, 90 min; in the data active = max activation above about 30%; note: 0% is about no effect
Target sequence (P35462 whole entry, looked up): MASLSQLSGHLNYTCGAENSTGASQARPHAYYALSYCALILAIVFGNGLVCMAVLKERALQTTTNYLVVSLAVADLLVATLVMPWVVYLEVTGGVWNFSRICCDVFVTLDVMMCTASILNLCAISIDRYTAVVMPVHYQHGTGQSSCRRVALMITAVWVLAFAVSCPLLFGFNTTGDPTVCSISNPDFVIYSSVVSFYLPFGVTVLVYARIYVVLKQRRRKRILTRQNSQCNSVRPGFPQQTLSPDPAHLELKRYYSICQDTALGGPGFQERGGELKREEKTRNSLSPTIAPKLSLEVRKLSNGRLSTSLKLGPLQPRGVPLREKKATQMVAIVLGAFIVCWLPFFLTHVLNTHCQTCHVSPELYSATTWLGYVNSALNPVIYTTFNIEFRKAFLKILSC
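Agonist-mode cell screen: cells plated at 1500/well and incubated overnight at 37 °C, then exposed to library compounds for 90 min at 37 °C. Detection reagent was added for 30–60 min at room temperature, and luminescence was read.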
DRD3 antagonist: blocks the human D3 dopamine receptor | AID 652054 | D3R cells, DiscoveRx beta-arrestin luminescence, antagonist mode; hits give low values | 360,000 compounds, 2.5% hits | P35462 | max response, negative = inhibition, %; in the data active = max response below about -50%; inconclusive = no clear call, values can overlap the other calls; note: % is set by controls: 0 for no effect and ±100 for the full control effect
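Cells plated overnight at 1500 cells/well, then exposed to library compounds with dopamine controls for 90 minutes at 37 degrees C. DiscoveRx reagent added for 30–60 minutes at room temperature; luminescence read, quantitative HTS format.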
Starred values were filed as active, the others as inactive; i = inactive; ? = inconclusive; . = no result shown; ! = a repeat was not active; [ ] = another dose, or the depositor's remark. Shown are actives, neighbours in structure and some others; about 4.8% of the full set was active somewhere. Unless noted, calls come from the whole dose curve; as a rule, active = well fitted curve in the direction sought with a large enough effect; inconclusive = small, poorly fitted or top-dose-only effect, or another doubt; inactive = no such curve, though single readings can be large; an effect the other way counts as inactive or inconclusive.

SMILES | HepG2 tox | S2 tox | TGFb inhibitor | ATXN2 expr inh | DRD3 agonist | DRD3 antagonist
COC1=C(Nc2ccc(O)cc2)C(=O)c2ccccc2C1=O | -84% | ? | ? | -17% | 5 | -29
Cc1ccc(-c2c[n+](CC(=O)Nc3ccccc3C)c3n2CCC3)cc1 | 0% | i | -2% | -15% | -34 | -63*
CCCCn1nnnc1C(CCc1ccccc1)N1CCN(C/C=C/c2ccccc2)CC1 (stereo unspecified) | -44% | ? | ? | ? | -13 | -58*
Cc1ccc(C)c(NC(=O)CSc2nnc(C)c(=O)n2N)c1 | 6% | i | 8% | -4% | 4 | -10
S=C(Nc1ccccc1)Nc1nc2ccccc2n1CCOc1ccc(Cl)cc1 | -58% | i | 14µM* | ? | 1 | -17
CCOC(=O)c1ccc(NC(=O)c2c(NCc3sccc3C)sc3c2CCC(C)C3)cc1 (stereo unspecified) | -39% | ? | 14µM* | -32% | -15 | .
C[C@@H]1COC(=O)[C@H](Cc2ccc(F)cc2)CC/C=C/C[C@@H](CC(=O)N[C@@H](CO)Cc2ccccc2)C(=O)N1 | -13% | i | -3% | 6% | -19 | ?
COc1ccc(C(=O)c2cn(CC(=O)Nc3ccc4c(c3)OCO4)c3ccc(OC)cc3c2=O)cc1 | -6% | . | -5% | . | 4 | .
CC(=O)c1ccc(F)c(-c2cc(C)cc3c2OC(CNC(=O)c2cccnc2)C3)c1 (stereo unspecified) | . | i | . | . | . | .
COc1ccc(CCNc2nc(SCc3ccccc3Cl)nc3ccccc23)cc1OC | -15% | . | -2% | . | 9 | .
COCCCNC(=S)N/N=C/c1ccc(O)cc1O | 13% | . | 1% | -4% | 32* | -5
CCOC(=O)c1ccc(NC(=S)N(CCCN2CCCC(C)C2)Cc2cccs2)cc1 (stereo unspecified) | 0% | i | 3% | -22% | -19 | -87*
COc1ccc(CN2CCC(N(CCc3ccccc3)Cc3ccccc3)CC2)c(OC)c1 | -49% | ? | ? | ? | -12 | -62*
Cc1ccc(Cc2c(-c3ccccc3)nc3c(C)cc(Br)cn23)cc1 | . | i | . | 3% | 5 | 18
COc1ccc(NC(=O)CN2CCN(C(=O)N3CCOCC3)CC2)cc1 | 3.5µM* | i | 0% | -4% | -2 | -4
O=C(O)c1ccc(Nc2nc3ccccc3nc2NS(=O)(=O)c2cccs2)cc1 | -1% | i | 3% | -1% | 5 | -5
Cc1ccc(NC(=O)NCC2CCN(Cc3cccc(Cl)c3)CC2)cc1Cl | 13µM*! | ? | ? | ? | -24 | -51*
Cc1ccc(C)c(NC(=O)CCN2CCc3ccccc3C2)c1 | -12% | i | 0% | -2% | -14 | -108*
COc1cc(/C=N/N2CCN(Cc3ccc(C)cc3)CC2)cc(OC)c1O | -39% | i | -20% | -33% | -23 | -79*
CC1(C)CC(=O)CC2(C1)NCC(c1ccccc1)c1c2[nH]c2ccccc12 (stereo unspecified) | -15% | i | -17% | 2%[11.3 µM] | 5 | 5
COc1ccccc1N1CCN(c2nc(-c3ccc(C)cc3)nc3ccccc23)CC1 | -4% | . | -21% | . | -15 | .
C=C(C)CSc1nc2sc3c(c2c(=O)n1-c1ccccc1)CCC(C)C3 (stereo unspecified) | -35% | i | -7% | 1% | 20 | .
COc1cccc(Cc2nc3ccccc3nc2SCC(=O)NCCc2ccccc2)c1 | -37% | . | ? | -20% | 2 | .
COc1ccc(OCC(=O)NCCNC(=O)c2ccccn2)cc1 | 1% | i | 6% | 1% | 5 | 11
C=CCn1cc(CN2CCC(C(=O)Nc3cccc(-c4cccc(F)c4)c3)CC2)c(C)n1 | 8.9µM* | i | ? | ? | -10 | 0
SMILES | HepG2 tox | S2 tox | TGFb inhibitor | ATXN2 expr inh | DRD3 agonist | DRD3 antagonist
O=C(CN1CCCCC1)Nc1ccc(S(=O)(=O)N2CCCCCC2)cc1 | -15% | i | 2% | -6% | -1 | -19
O=C(CCn1c(=O)c2cccn2c2cccnc21)NCc1ccc(F)cc1 | -1% | . | -33% | . | -3 | .
C[C@@H]1CC[C@@]2(OC1)O[C@H]1C[C@H]3[C@@H]4CC[C@H]5C[C@@H](O)CC[C@]5(C)[C@H]4CC(=O)[C@]3(C)[C@H]1[C@@H]2C | . | i[5.17 µM] | . | 8%[5.55 µM] | -6 | .
CCN(Cc1ccccc1)S(=O)(=O)c1ccc(F)c(C(=O)Nc2ccc(C(C)C)cc2)c1 | -1% | i | 3% | 10% | -2 | .
Nc1nnnn1/N=C/C=C/c1ccccc1 | 6% | i | -20% | 36% | 0 | 7
CCC(C)(C)n1nnnc1C(c1ccc(C)cc1)N1CCN(Cc2ccc3c(c2)OCO3)CC1 (stereo unspecified) | -14% | ? | 14% | 19% | 2 | -70*
COc1ccccc1C(=O)Nc1cc2c(cc1N1CCCCC1)n(C)c(=O)n2C | -11% | i | -19% | -10% | -23 | .
CCCCCCCCC(=O)N/N=C(\C)c1ccc(O)cc1O | -23% | ? | ? | 18µM* | 6 | 4
Cc1cccc(N2CCN(C(=O)c3cccn4c(=O)c5cc(Cl)ccc5nc34)CC2C)c1 (stereo unspecified) | 2% | i | -10% | 4% | -2 | .
Nc1ccc(/C=C/c2ccnc3ccccc23)cc1[N+](=O)[O-] | -25% | . | 17% | . | . | .
Cc1ncc([N+](=O)[O-])n1CCOC(=O)NC(Nc1ccc(F)cc1)C(Cl)(Cl)Cl (stereo unspecified) | -6% | i | 8% | -21% | 0 | -10
CNC(=O)[C@@H]1C[C@@H](NCc2cccc(Oc3ccccc3)c2)CN1C(C)C | . | i | . | . | . | .
Cc1cc(C)c(CN2CCN(CCCn3cnc(C(=O)Nc4ccc(C)c(C)c4)n3)CC2)c(C)c1 | 18µM* | . | ? | ? | 14 | 46
CC(c1ccccc1)N1C(=O)/C(=C/c2ccncc2)SC1=S (stereo unspecified) | -110% | 22µM* | ? | . | 0 | -16
O=C(NC(c1ccc(Cl)cc1)c1cnccn1)C1CCN(CCOc2ccc(F)cc2)CC1 (stereo unspecified) | -37% | i | -2% | -14% | -26 | ?
COC(=O)c1c(-c2ccc(C)cc2)csc1NC(=O)Cc1ccc(OC)c(OC)c1 | 3% | i | ? | -26% | 32* | 93
COc1cc(CN2CCCC(C)C2)ccc1OCc1ccccc1 (stereo unspecified) | -12% | i | 5% | 14% | -12 | -62*
C[C@@H]1CN([C@H](C)CO)S(=O)(=O)c2ccc(C#Cc3ccccc3F)cc2O[C@H]1CN(C)C(=O)c1ccc2c(c1)OCO2 | -30% | 13µM* | ? | ? | -9 | -12
COc1ccc(C2=CC(c3ccc(C)cc3)n3nnnc3N2)cc1 (stereo unspecified) | -7% | . | -1% | -16% | 32* | -18
